Measurements: the supplement of paper PMC13380429
A number with no mark means an inactive call.

System: Vero E6 infected with SARS-CoV-2
Test: inhibition of SARS-CoV-2 cytopathic effect; higher = more antiviral protection, active = above 15
Conditions: 48 h

SMILES	inhibition of SARS-CoV-2 cytopathic effect (1 nM) [%]	inhibition of SARS-CoV-2 cytopathic effect (8.33 nM) [%]	inhibition of SARS-CoV-2 cytopathic effect (100 nM) [%]	inhibition of SARS-CoV-2 cytopathic effect (833.33 nM) [%]	inhibition of SARS-CoV-2 cytopathic effect (10000 nM)
O=C1NCCN1c1ncc([N+](=O)[O-])s1 [niridazole]	0.2	-2.07	-4.84	-1.39	-4.56%
CC(C)Cc1ccc([C@@H](C)C(=O)NCCO)cc1 (racemic) [mabuprofen]	-1.95	-2.13	-0.66	-0.72	-4.85%
CCC(=O)NC1CCc2cccc(OC)c2C1 (stereo not given)	0.92	1.4	2.16	7.57	4.57%
CC(C(=O)O)c1ccc2c(c1)Cc1cccnc1O2 (stereo not given) [pranoprofen]	-0.06	4.49	2.65	1.95	-1.17%
O=C(/C=C/c1ccc(O)c(O)c1)OCCc1ccccc1 [caffeic-acid-phenethyl-ester]	-3.4	-2.75	-2.14	2.36	7.5%
CC1/C=C/C=C/C=C/C=C/C=C/C=C/C=C/C(OC2O[C@H](C)[C@@H](O)[C@H](N)[C@@H]2O)CC(O)C(C(=O)O)C(O)CC(=O)CC(O)CC(O)CC(O)CC(=O)CCCC(=O)CC(=O)OC1C(C)CC(C)C(O)CC(=O)c1ccc(N)cc1 (stereo not given in full) [candicidin]	-0.52	4.78	3.57	4.79	-2.56%
C[C@@H]1CN(CC(=O)Nc2ccc3c(c2)Cc2cccc(-c4cc(=O)cc(N5CCOCC5)o4)c2S3)C[C@H](C)O1	-2.04	0.24	2.16	2.87	35.7% (active)
C[C@@H](N)Cc1c[nH]c2ccc(O)cc12 [alpha-methylserotonin]	-0.1	-1.31	-1.23	-0.05	-3.72%
N#CN=C(NCCCCCCOc1ccc(Cl)cc1)Nc1ccncc1	0.77	-0.03	-4.25	-15	-17.4%
N#Cc1cccc(-c2c[nH]c3ncnc(N4CCOCC4)c23)c1	-1.16	-0.52	-2.71	-0.07	-2.14%
CC[C@H](C)[C@H](N)C1=N[C@H](C(=O)N[C@@H](CC(C)C)C(=O)N[C@H](CCC(=O)[O-])C(=O)N[C@H](C(=O)N[C@H]2CCCCNC(=O)[C@H](CC(N)=O)NC(=O)[C@@H](CC(=O)[O-])NC(=O)[C@H](Cc3cnc[nH]3)NC(=O)[C@@H](Cc3ccccc3)NC(=O)[C@H]([C@@H](C)CC)NC(=O)[C@@H](CCCN)NC2=O)[C@@H](C)CC)CS1.[Zn+2] [bacitracin-zinc]	1.46	1.2	2.85	-0.14	0.15%
CCOC(=O)c1cnc2c(cnn2CC)c1NN=C(C)C [etazolate]	-0.85	4.04	0.13	1.35	-1.47%
C#C[C@]1(O)CC[C@H]2[C@@H]3CCC4=CC(=O)CC[C@@H]4[C@H]3CC[C@@]21C [Norethindrone (Norethisterone)]	-1.49	-0.9	-1.69	1.37	2.33%
C/C(=N\Nc1nnc2c(n1)[nH]c1c(C)cccc12)c1ccccn1	0.125	-0.485	1.94	1.06	-7.81%
CS[C@H]1SC[C@H]2C(=O)N(C)[C@@H](C(C)C)C(=O)OC[C@@H](NC(=O)c3cnc4ccccc4n3)C(=O)N[C@@H](C)C(=O)N(C)[C@@H]1C(=O)N(C)[C@@H](C(C)C)C(=O)OC[C@@H](NC(=O)c1cnc3ccccc3n1)C(=O)N[C@@H](C)C(=O)N2C [echinomycin]	2	-4.69	-19.9	-17.1	-27%
COc1cc(CNC(=O)CCCC/C=C/C(C)C)ccc1O [capsaicin]	0.65	0.89	1.27	-1.15	2.73%
CCCCCCCCCCCCCCCC(=O)OC[C@H](COP(=O)([O-])OCC[N+](C)(C)C)OC(=O)CCCCCCCCCCCCCCC [colfosceril-palmitate]	-7.11	-7.33	-5.95	-6.54	-9.82%
O=S1(=O)N[C@H]2CCCN2c2ccccc21	-9.82	-6.86	-6.43	-8.3	-12.2%
C=CCn1c(=O)c2cnc(Nc3ccc(N4CCN(C)CC4)cc3)nc2n1-c1cccc(C(C)(C)O)n1	-1.29	2.7	0.63	-3.99	-6.53%
Oc1ccc([C@@H]2Oc3ccc(O)cc3[C@@H]3CCC[C@@H]32)cc1 [erteberel]	-2.79	0.52	-1.51	-4.66	2.31%
Cn1cnc2c(F)c(Nc3ccc(Br)cc3F)c(C(=O)NOCCO)cc21 [binimetinib]	3.85	-3.38	-9.91	-10.1	-12%
Nc1nnc(-c2cccc(Cl)c2Cl)c(N)n1 [lamotrigine]	-2.3	-2.08	-1.73	-0.07	0.08%
CN=c1nc(-c2ccccc2)n(-c2ccccc2)s1	1.73	0.95	-0.38	0.89	-1.43%
CCC(=O)O[C@@](Cc1ccccc1)(c1ccccc1)[C@@H](C)CN(C)C [levopropoxyphene]	7.6	2.53	1.97	0.91	-3.41%
N#C/C(=C\c1ccc(O)c(O)c1)C(N)=O [tyrphostin-AG-99]	3.54	0.59	-0.43	3.25	0.46%
CCN(CC)CCNC(=O)c1c(C)[nH]c(/C=C2\C(=O)Nc3ccc(F)cc32)c1C [sunitinib]	0.55	-1.31	2.08	-2.15	30.3% (active)
